Screens from PubChem.
ELG1 repair inh: blocks ELG1-dependent DNA repair in HEK293T cells. HEK293T ELG1-luciferase reporter, luminescence, 16 h; DNA damage induced by 5-fluorouridine. Potency, µM (titrated, usually from 46.1 µM), for inactives: top-dose activity change, negative = inhibition, usual class: inhibitors. hit rate 2.3% among 330,000; note: nearly all actives have a fitted effect of over 55% in size
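Cells (2,000 per well) received 5-fluorouridine plus test compound or DMSO and were incubated 16 hr at 37 °C, 5% CO2. Luciferase activity was read by luminescence 30 min after ONE-Glo addition; signal suppression marked inhibition of damage-induced ELG1 function.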
RORg inh: ROR gamma (mouse) transcription inhibition | P51450 | Drosophila S2 Gal4-RORgamma UAS-luciferase reporter, 20 h | Potency, µM (doses to about 53.6 µM), inactives show at the top dose activity change, negative = inhibition, actives largely listed as inhibitors | hit rate 5.4% among 310,000; note: nearly all actives have a fitted effect of over 60% in size
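Luciferase reporter read in Schneider cells carrying Gal4-RORγ (mouse) and UAS-Photinus luciferase; cells given compound 1 h before 700 uM copper sulfate induction, then incubated 20 h at ambient temperature.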
TDP1 cell noCPT: qHTS for Inhibitors of human tyrosyl-DNA phosphodiesterase 1 (TDP1): qHTS in cells in absence of CPT | Potency, µM (highest dose often 46.2 µM), for the others: at the highest dose activity change, negative = growth inhibition, most hits filed as inhibitors | hit rate 15% among 420,000 | DT40 Tdp1-/- hTDP1 cells, no CPT, ATP luminescence, 48 h; note: nearly all actives have a fitted effect of over 55% in size
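Stably hTDP1-transfected Tdp1-null chicken DT40 cells were treated with library compounds minus camptothecin and grown for at least 48 hr at 37 °C, after which cellular ATP was quantified by luminescence.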
VP16 counter: inhibits Gal4-VP16 luciferase reporter, ROR gamma counter-screen; Potency, µM (highest dose often 53.6 µM), inactives show at the top dose activity, negative = inhibition, most hits filed as inhibitors; hit rate 3.5% among 310,000; Drosophila S2 Gal4-VP16 UAS-luciferase, luminescence, 20 h; AID 2546;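 note: Gal4-VP16 expression switched on by copper sulfate through the metallothionein promoter; nearly all actives have a fitted effect of over 50% in size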
DT40 TDP1 CPT: growth inhibition of DT40 Tdp1-/-;hTDP1 cells with camptothecin (screen for TDP1 inhibitors) | chicken DT40 Tdp1-/-;hTDP1 cells + 20 nM CPT, ATP luminescence, 48 h | Potency, µM (highest dose often 46.2 µM), for the others: top-dose activity change, negative = growth inhibition, actives largely listed as inhibitors | hit rate 12% among 420,000; note: nearly all actives have a fitted effect of over 55% in size
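Cell growth measured by CellTiter-Glo luminescence after a minimum 48 h, 37 C compound exposure with 20 nM CPT in Tdp1-knockout DT40 cells stably expressing hTDP1, seeded 400/well; qHTS titration format.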
12-LOX inh: ALOX12 (human) lipoxygenase inhibition; P18054; purified 12hLO, xylenol orange hydroperoxide absorbance; Potency, µM (doses to about 108 µM), inactives show top-dose activity change, negative = inhibition, usual class: inhibitors; hit rate 1.1% among 580,000; AID 1671190
Target sequence (P18054 whole entry, looked up): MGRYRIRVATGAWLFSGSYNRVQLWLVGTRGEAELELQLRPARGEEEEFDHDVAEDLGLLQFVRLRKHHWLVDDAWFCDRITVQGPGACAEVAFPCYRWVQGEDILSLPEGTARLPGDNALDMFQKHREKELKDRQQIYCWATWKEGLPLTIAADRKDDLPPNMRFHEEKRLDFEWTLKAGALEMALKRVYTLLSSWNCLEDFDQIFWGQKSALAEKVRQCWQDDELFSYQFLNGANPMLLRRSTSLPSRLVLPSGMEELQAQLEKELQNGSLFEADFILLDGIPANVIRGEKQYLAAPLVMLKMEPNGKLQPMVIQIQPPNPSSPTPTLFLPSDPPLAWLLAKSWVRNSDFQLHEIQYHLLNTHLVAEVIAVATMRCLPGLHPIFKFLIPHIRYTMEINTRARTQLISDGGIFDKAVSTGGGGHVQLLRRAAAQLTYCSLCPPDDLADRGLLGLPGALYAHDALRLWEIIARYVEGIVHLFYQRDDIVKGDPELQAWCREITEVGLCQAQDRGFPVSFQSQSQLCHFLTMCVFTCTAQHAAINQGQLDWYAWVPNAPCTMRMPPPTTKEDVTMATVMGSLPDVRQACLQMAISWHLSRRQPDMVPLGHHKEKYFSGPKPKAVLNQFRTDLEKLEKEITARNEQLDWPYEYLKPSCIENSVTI
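Purified human 12hLO at 150 nM in 25 mM Hepes, 0.01% Triton X-100, pH 7.0, preincubated 15 min at room temperature with compound. Reaction started with 40 uM arachidonic acid, 30 min at room temperature. Hydroperoxide measured by Fe-xylenol orange, 573/405 nm absorbance ratio.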
Starred values were filed as active, the others as inactive; u = inconclusive; x = no result shown; ! = a repeat was not active; [ ] = another dose, or the depositor's remark. A selection: hits, their analogues and other compounds. The true share with any hit is near 15%. Calls come from the whole dose curve; as a rule, active = well fitted curve in the direction sought with a large enough effect; inconclusive = small, poorly fitted or top-dose-only effect, or another doubt; inactive = no such curve, though single readings can be large; an effect the other way counts as inactive or inconclusive. % is set by controls: 0 for no effect and ±100 for the full control effect; potency is the fitted concentration of half-maximal effect.

SMILES	ELG1 repair inh	RORg inh	TDP1 cell noCPT	VP16 counter	DT40 TDP1 CPT	12-LOX inh
COc1cccc(CC(=O)N2CC[C@H]3C(=O)NCCCCCN(Cc4cccnc4)[C@@H]3C2)c1	x	x	x	x	x	49%
COc1cc(C=C2C(=O)NC(=O)NC2=O)ccc1O	6%	0%	4%	-2%	-1%	u
O=S(=O)(NCc1ccncc1)c1ccc(F)c(F)c1	x	x	6.5µM*	x	10µM*	-3%
CC(NC1CCCCC1)C(O)C12CC3CC(CC(C3)C1)C2 (stereo unspecified)	-18%	-1%	16µM*	-5%	18µM*	3%
Cc1cc(-c2ccccc2)cc(C)[n+]1Cc1ccccc1	-13%	x	1.6µM*	x	1.5µM*	1%
CC[N+](C)(CC)CCCCOc1ccc2c(c1)C(=O)c1cc(OCCCC[N+](C)(CC)CC)ccc1-2	-1%	32%	29µM*	-3%	u	u
Cc1ccc(C(=O)NC[C@H]2C[C@@H]3CCN2C[C@@H]3c2cc(C3CCCCC3)nn2C)cc1	x	x	x	x	x	3%[176 µM]
CN(Cc1ccccc1)Cc1cn(C[C@H]2CC3CCN2C[C@@H]3C(=O)NCc2ccc(F)cc2)nn1 (stereo partly specified)	x	x	x	x	x	9%
O=C(NCCNC(=O)c1cn(Cc2ccccc2)c2ccccc12)c1ccncc1	x	x	x	x	x	-8%
Cc1ccccc1O	1%	22%	1%	0%	14%	6%
O=C(c1ccco1)N1[C@H]2CC[C@@H]1c1cnc(-c3ccc(F)cc3)nc1C2	x	x	x	x	x	6%
Cc1cc(Cl)ccc1C(=O)C1CCCN(C2CCSCC2)C1 (stereo unspecified)	-4%	5%	21µM*	8%	26µM*	-2%
COc1cccc(CN(C)C(=O)c2cccc(S(=O)(=O)N3CCN(c4ccccc4)CC3)c2)c1	x	x	7.3µM*	x	12µM*	-4%
Cc1cc(N2CCNC[C@@H]2C)ccc1N1CCN[C@@H](C)C1	x	x	x	x	x	45µM*
O=C(CF)N(O)c1ccc(C=Cc2ccccc2)cc1	x	x	0.026µM*	x	0.13µM*	-3%
CCc1ccc(Nc2nc3c(S(=O)(=O)c4ccc(C)cc4)nnn3c3ccsc23)cc1	x	x	3.7µM*	x	3.7µM*	-15%
CCOc1ccc(CC(=O)N2CCC3(CC2)c2nccn2-c2ccccc2CN3C)cc1	x	x	x	x	x	50%
C[n+]1c(-c2ccccc2)c2cc(N)ccc2c2ccc(N)cc21	u	u	0.16µM*	13µM*	0.52µM*	u
O=C1NC2(Cc3ccccc31)CN(C1COC1)C2	x	x	x	x	x	2%[12.5 µM]
O=c1cc[se]c2ccccc12	x	x	x	x	x	-7%
Cn1cc(C(=O)Cn2cnc3ccccc32)c2ccccc21	x	x	x	x	x	37%
Cc1ccccc1C(=O)Nc1ccc(C(=O)OCc2cc(=O)n3nc(C4CC4)sc3n2)cc1	x	x	u	x	21µM*	-34%
CCOC(=O)C1CCN(/C=C2/C(=O)NC(=S)N(c3cccc(OC)c3)C2=O)CC1	-2%	-19%	0%	-7%	-3%	-14%
CC(C)n1nc(C(=O)NCC2(N3CCOCC3)CCCCC2)c2ccccc2c1=O	x	x	x	x	x	9%
COC(=O)c1ccc(CCN)cc1	x	x	x	x	x	-38%
CC(C)(C)CN1CCCC2(CC(c3cccnc3)=NO2)C1 (stereo unspecified)	x	x	x	x	x	3%[12.5 µM]
